A short description of assay [1]: qHTS RealTime-Glo MT Cell Viability Assay in HEK293 cells - 32 hour (AID 1224868). Also: top concentration of the series differs between compounds; nearly all actives have a fitted effect of over 50% in size. In a few lines:
(§1)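 HEK293 cells were seeded at 600 cells/well together with NanoLuc luciferase and cell-permeant prosubstrate, preincubated 5 h at 37 C/5% CO2, then given compound in DMSO by pintool. Luminescence from viable-cell prosubstrate reduction was read repeatedly over 40 h.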
A general note: Quantitative high-throughput screening tests each substance at several concentrations.

Assay [2] can be described thus: qHTS RealTime-Glo MT Cell Viability Assay in HepG2 cells - 40 hour (AID 1224870). Also: nearly all actives have a fitted effect of over 50% in size. In a few lines: (§2)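 HepG2 cells mixed with RealTime-Glo MT reagents (NanoLuc plus cell-permeant prosubstrate) were seeded at 600 cells/well, incubated 5 h at 37 C/5% CO2, then pinned with compounds in DMSO; nonlytic luminescence tracked viability during 40 h treatment.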
A short description of assay [3]: qHTS RealTime-Glo MT Cell Viability Assay in HEK293 cells - 16 hour (AID 1224872). Also: top concentration of the series differs between compounds; nearly all actives have a fitted effect of over 50% in size. A digest of the protocol:
as §1

Assay [4] is described as follows: qHTS RealTime-Glo MT Cell Viability Assay in HepG2 cells - 8 hour (AID 1224873). Also: nearly all actives have a fitted effect of over 55% in size. In a few lines: as §2
A short description of assay [5]: qHTS RealTime-Glo MT Cell Viability Assay in HEK293 cells - 40 hour (AID 1224874). Also: nearly all actives have a fitted effect of over 50% in size. The following applies: RealTime-Glo luminescence, hits give low values. A digest of the protocol: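 Nonlytic bioluminescent viability monitoring. HEK293 at 600 cells/well with reagent; 5 h settle; compound transfer by pintool; plates held at 37 C and read at set time points.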
The nature of assay [6]: A CellTox Green Cytotoxicity Assay to monitor cytotoxicity in HEK293 cells - 24 hour (AID 1224875). Also: nearly all actives have a fitted effect of over 45% in size. Also: potency is read from the fitted curve at half-maximal effect. As to activity change: series mostly up to about 77 µM. A digest of the protocol:
(§3)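 Cytotoxicity was tracked continuously in HEK293 cells by a DNA-binding dye excluded from viable cells. Compounds were transferred in DMSO 5 h after seeding; fluorescence was recorded at intervals up to 40 h.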

Assay [7] in a line: A CellTox Green Cytotoxicity Assay to monitor cytotoxicity in HepG2 cells - 16 hour (AID 1224876). Also: nearly all actives have a fitted effect of over 45% in size. Also: potency is read from the fitted curve at half-maximal effect. A digest of the protocol:
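Real-time, homogeneous cytotoxicity readout: dead-cell DNA staining by CellTox Green in HepG2 monolayers, fluorescence measured at timed intervals up to 40 h of continuous compound exposure.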

Assay [8] is described as follows: qHTS RealTime-Glo MT Cell Viability Assay in HepG2 cells - 32 hour (AID 1224877). Also: nearly all actives have a fitted effect of over 55% in size. A digest of the protocol: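 HepG2 cells were seeded at 600 cells/well together with NanoLuc luciferase and a cell-permeant prosubstrate, preincubated 5 h at 37 C/5% CO2, then pin-dosed with compounds in DMSO. Nonlytic luminescence from viable cells was read at each time point.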
Assay [9] is described as follows: A CellTox Green Cytotoxicity Assay to monitor cytotoxicity in HEK293 cells - 40 hour (AID 1224871). Also: nearly all actives have a fitted effect of over 45% in size. Also: potency is read from the fitted curve at half-maximal effect. In a few lines:
as §3

Assay [10] can be described thus: A CellTox Green Cytotoxicity Assay to monitor cytotoxicity in HEK293 cells - 0 hour (AID 1224869). Also: nearly all actives have a fitted effect of over 50% in size. In a few lines: as §3

A number with no mark means an inactive call. Records with an inconclusive call do not appear. Active and inactive are the calls of the source. Calls follow the shape of the dose curve; as a rule, active = well fitted curve in the direction sought with a large enough effect in the repeat runs; inconclusive = weak or mixed curves; inactive = no such curve, though single readings can be large; an effect the other way counts as inactive or inconclusive.
% is scaled to controls: 0 for no effect and ±100 for the full control effect.

On to `COC(=O)/C=C(\C)CCC=C(C)C`, for which the outcome in assay [1], in assay [2], in assay [3], in assay [4] and in assay [8] was inactive. For the same compound, the max response in [5] is 9.52%. For the same compound, the Potency entry in assay [6] and in assay [7] was “inactive” throughout.

Regarding `O=C1c2ccccc2C(=O)N1CO`, the compound was classed as inactive in assay [1], in [2], in assay [3] and in assay [4]. Moreover, in assay [5], the max response was -6.25%. Moreover, the Potency result in [6] and in assay [7] was “inactive” throughout.

`CCO[Si](CC(C)C)(OCC)OCC`: the result in [1], in assay [2], in assay [4] and in [8] was inactive. For the same compound, the Potency result in assay [9] and in [6] was “inactive” throughout.

Take `CC(C)OC(=O)C(C(=O)OC(C)C)=C1SC=CS1`: the call in assay [10], in assay [4] and in [8] was inactive. The Potency result in assay [9], in assay [6] and in assay [7] was “inactive” in each case.

Consider `CCO/C=C1\N=C(c2ccccc2)OC1=O`, for which the compound was called inactive in assay [1], in [2], in [4] and in assay [8]. Besides, in [5], the max response is 18.4%. Also, the Potency result in assay [6] and in assay [7] was “inactive” throughout.

In the case of `O=C1Nc2ccccc2C1=O`, the outcome in assay [2] was inactive. In addition, the Potency entry in assay [6] and in [7] was “inactive” throughout.

For the compound `CC(C)(C)C(=O)CCc1ccc(Cl)cc1`, the call in assay [1], in assay [3], in assay [4] and in assay [8] was inactive. In [5], the max response is 1.49%. Moreover, the Potency entry in assay [7] was “inactive”.

Regarding `C=CCN1CCc2nc(N)sc2CC1`, the call in [1], in assay [2], in assay [3], in assay [4] and in [8] was inactive. The Potency entry in assay [9] and in [6] was “inactive” in each case. Besides, the max response in assay [5] is 7.02%.

For `Nc1ccc(C(=O)NCC(=O)O)cc1`, the compound was called inactive in assay [1], in [2], in [3], in assay [4] and in assay [8]. Also, the Potency entry in [9] and in [6] was “inactive” throughout. Further, the max response in assay [5] was -0.411%.

Consider `CC[C@@]1(c2ccccc2)NC(=O)N(C)C1=O`, for which the compound was classed as inactive in assay [1], in [2], in assay [3], in assay [4] and in [8]. Further, the Potency result in assay [9], in assay [6] and in assay [7] was “inactive” throughout.

Regarding `CN(C)c1cc(NC(=O)CNC(C)(C)C)c(O)c2c1C[C@H]1C[C@H]3[C@H](N(C)C)C(=O)C(C(N)=O)=C(O)[C@@]3(O)C(=O)C1=C2O`, the result in assay [1], in assay [2], in assay [3], in [4] and in [8] was inactive. The Potency result in [9] and in assay [7] was “inactive” in each case. The max response in assay [5] is 2.22%.

As to `CC(=O)c1c(C)cc(C(C)(C)C)cc1C`, the call in assay [10], in assay [2], in assay [4] and in [8] was inactive. The Potency in assay [9] was 24.5 µM (active); in assay [6], 21.9 µM (active); in [7], 38.9 µM (active).

Regarding `NC[C@H]1O[C@H](O[C@H]2[C@H](O)[C@@H](O[C@H]3O[C@H](CO)[C@@H](O)[C@H](N)[C@H]3O)[C@H](N)C[C@@H]2N)[C@H](N)[C@@H](O)[C@@H]1O`, the activity change, negative = cytotoxic in assay [1] was 4.09% [at 15.8 µM]; in assay [2] it was 0.593% [at 15.8 µM]; in [8], 3.63% [at 15.8 µM]. Further, the cytotoxicity increase in assay [9] is -1.49% [at 15.8 µM]. For the same compound, the activity change, negative = cytotoxicity in assay [3] is 6.75% [at 15.8 µM]. Besides, the viability change, negative = cytotoxic in assay [4] was 4% [at 15.8 µM]. In addition, in assay [5], the max response was 5.23%. Also, in [6], the activity change is 0.657% [at 15.8 µM, hits give high values].

Consider `CCN(CC)CC(=O)Oc1ccc(NC(C)=O)cc1`, for which the call in assay [2], in assay [4] and in assay [8] was inactive. In addition, the Potency result in assay [9] and in assay [7] was “inactive” throughout.

Take `COC(=O)c1c(C)cc(O)c(C)c1O`: the result in assay [10], in assay [2], in [4] and in assay [8] was inactive. The Potency entry in [9], in [6] and in assay [7] was “inactive” throughout.

On to `O=C(O)/C=C(\CC(=O)O)C(=O)O`, for which the call in [1], in [3] and in [4] was inactive. Also, the Potency entry in assay [9], in assay [6] and in [7] was “inactive” in each case.

For `CC(=O)OC/C=C(/C)CCC=C(C)C`, the outcome in assay [1], in assay [2], in assay [3], in [4] and in assay [8] was inactive. Further, the Potency entry in assay [9], in assay [6] and in assay [7] was “inactive” in each case. Also, the max response in assay [5] is -1.6%.

Consider `COc1cc(S(N)(=O)=O)cc(C(=O)O)c1OC`, for which the compound was classed as inactive in assay [1], in assay [3], in [4] and in assay [8]. Also, the Potency result in [9] and in [7] was “inactive” in each case.

Regarding `CC(=O)c1ccc2ccc3ccccc3c2c1`, the outcome in assay [2], in assay [4] and in assay [8] was inactive. In addition, the Potency entry in assay [9] and in [6] was “inactive” in each case.

`O=C(O)CCC(=O)Nc1ccc(S(=O)(=O)Nc2nccs2)cc1`: the call in [1], in assay [2], in assay [3], in assay [4] and in [8] was inactive. Besides, the Potency entry in [9] and in assay [6] was “inactive” each time. For the same compound, the max response in assay [5] is 2.99%.

On to `C=CC(=O)CC`, for which the result in assay [1], in assay [2], in assay [4] and in assay [8] was inactive. The Potency entry in [9] and in assay [7] was “inactive” each time.

With `C=CCn1cc[n+](C)c1`, the compound was called inactive in [1], in assay [3], in assay [4] and in [8]. The Potency result in [9], in [6] and in assay [7] was “inactive” each time. In assay [5], the max response was -3.76%.

As for `O=C(OOC(=O)c1ccccc1)c1ccccc1`, the compound was called inactive in [10], in [2], in assay [4] and in assay [8]. Further, the Potency entry in [9], in [6] and in assay [7] was “inactive” throughout.

For the compound `CN1CCN(C(=O)C2CCCCC2)CC1`, the compound was called inactive in [1], in [2], in assay [3], in assay [4] and in assay [8]. The Potency result in [9], in assay [6] and in [7] was “inactive” throughout. Besides, in assay [5], the max response was 0.482%.

With `C[C@@H]1CCC[C@H](C)N1CCCC(O)(c1ccccc1)c1ccccn1` (stereo partly drawn), the call in assay [1], in assay [2], in assay [3], in assay [4] and in assay [8] was inactive. Also, the Potency entry in assay [9] and in [7] was “inactive” each time. The max response in [5] was 4.53%.

As for `CCC(C)c1nccnc1OC` (stereo not drawn), the compound was called inactive in assay [1], in assay [2], in assay [3], in [4] and in [8]. Besides, the Potency entry in assay [9], in assay [6] and in [7] was “inactive” each time. Further, the max response in assay [5] was 1.32%.

Turning to `COC(C)(C)CC(C)=O`, the result in assay [1], in assay [2], in assay [3], in assay [4] and in [8] was inactive. Besides, the Potency result in assay [9], in [6] and in assay [7] was “inactive” each time. For the same compound, the max response in [5] is 1.4%.

For the compound `CC(O)CCCCn1c(=O)c2c(ncn2C)n(C)c1=O` (stereo not drawn), the outcome in assay [1], in assay [3], in assay [4] and in [8] was inactive. Moreover, the Potency entry in [9], in assay [6] and in [7] was “inactive” each time. Also, the max response in [5] was 0.953%.

On to `Cc1ccc2ccccc2n1`, for which the compound was classed as inactive in assay [1], in assay [2], in assay [3], in [4] and in assay [8]. In addition, the Potency result in assay [9] and in [6] was “inactive” throughout. Also, the max response in [5] was 18.8%. The Potency in [7] was 0.138 µM (active).

Regarding `CCN1CCN(C(=O)N[C@@H](C(=O)N[C@@H]2C(=O)N3[C@@H]2SC(C)(C)[C@H]3C(=O)O)c2ccccc2)C(=O)C1=O`, the call in assay [1], in [2], in assay [4] and in assay [8] was inactive. Moreover, the Potency result in assay [9] and in [6] was “inactive” throughout. Besides, the max response in [5] is 1.08%.

For `CCCCOCCCC`, the result in [1], in [3], in assay [4] and in assay [8] was inactive. In addition, in assay [7], the Potency result is “inactive”.

Regarding `CCCCC(O)/C=C(C)/C=C/C=C/C(=O)N1CCCC1=O` (stereo not drawn), the compound was called inactive in assay [1], in assay [3], in assay [4] and in assay [8]. Moreover, the Potency entry in assay [9], in assay [6] and in [7] was “inactive” each time. Also, the max response in assay [5] was 2.14%.

For `CC(=O)/C=C/C=C1/C2CCC(C2)C1(C)C` (stereo not drawn), the call in [1], in assay [3], in assay [4] and in assay [8] was inactive. Besides, in assay [9], the Potency result was “inactive”.

For the compound `CC(C)OCCO`, the result in [1], in [2], in assay [4] and in [8] was inactive. For the same compound, the Potency entry in assay [9], in [6] and in assay [7] was “inactive” each time.

Regarding `Cc1nnc(C(=O)NC(C)(C)c2nc(C(=O)NCc3ccc(F)cc3)c(O)c(=O)n2C)o1`, the call in assay [10], in [2], in [3] and in [4] was inactive. In addition, the Potency entry in assay [9], in assay [6] and in assay [7] was “inactive” throughout. The max response in assay [5] is 21.7%.

Take `N=C(N)N`: the outcome in assay [1], in [2], in [3], in assay [4] and in assay [8] was inactive. Besides, the Potency entry in [9], in [6] and in assay [7] was “inactive” throughout. The max response in assay [5] was -0.588%.
